We go through 40 sequences from the OligoGym collection.
Note: reference of the scale not given here.

The target of the first assay is KRT75. The assay can be described thus: pooled miR-30 sensor sort-seq; sequence = guide strand. Particulars: shRNA.
In turn, TTTCACATGTGTAACAGACGGG gave a sensor-assay potency score (higher = more potent) of 0.696.
On to TTGTGCTTTGACCTCGGCGATG, for which the sensor-assay potency score (higher = more potent) was -1.35.
Still for that read-out and setting: to TCAACCTGCACTCCTCGCCTTC belongs -1.25; to TATTGTGCTTTGACCTCGGCGA, -0.108; to TTAATAGACACATTCCAGGGAG, 0.363.
Still for that read-out and setting: with TTCCACAACATCCTGCATGTTC the figure was 0.126.

The next assay addresses KRT79. Described as above. Particulars: shRNA.
For the sequence TTAACCTTCCCTCCCATCCTAC, the sensor-assay potency score (higher = more potent) was -1.2.
For the sequence TTGACCGTAGTGGTCTTCCGCA, the sensor-assay potency score (higher = more potent) was -0.477.
TTCTCTGCAGCAGTGTGCTTGT had a sensor-assay potency score (higher = more potent) of -0.0157.
ATTTGTGCTGAATCCACCCTTG registered a sensor-assay potency score (higher = more potent) of 0.32.
The same measure, in the same setting: to TCGCTCTCCAGAAGCTTGCGGT belongs -0.966.
Still for that read-out and setting: to TTGCCATGCAGATCCATCCGGC belongs -0.416; to TTTGTGGAGTATGTTTGCCGAG, -0.673.
For the sequence TTGATTTCATCCTCGTACTTGT, the sensor-assay potency score (higher = more potent) came out at 0.185.
TTGAGCACCACAAACTCGTTCT gave a sensor-assay potency score (higher = more potent) of 0.422.
Take TTTGCCATGCAGATCCATCCGG: the sensor-assay potency score (higher = more potent) is -0.203.
Still for that read-out and setting: to TTCATCCTCGTACTTGTTCTTG belongs -0.726.
As for TTGCCAGTCACAGAAATGCTGA, the sensor-assay potency score (higher = more potent) is -0.931.

The target in the next assay is KRT85. The assay is described as above. As to conditions: shRNA.
Sequence TTCTTTAGAACGACAAACTCAT showed a sensor-assay potency score (higher = more potent) of 0.238.
For the sequence ATCTTGACTATGACCGAGGTGT, the sensor-assay potency score (higher = more potent) was -0.378.
On the same count and under the same terms, with AACATCGTCATACTGAGCCTTG the figure was -0.503; with TTGACTATGACCGAGGTGTCTG, -0.0564; with TTTATTGAAACACAGATCGAGA, -0.788.
TTCACTGAATAGCAAGACCTGT: the sensor-assay potency score (higher = more potent) is -0.614.
On the same count and under the same terms, to TTGCTCTCGCAGCAGCGCTGGT belongs -1.3; to TCCCTCTGTAGGAACATCCAGA, -1.53; to TTGAAACACAGATCGAGACAAC, -0.784.
Same read-out and setting: with TAGAACGACAAACTCATTCTCT the figure was 0.106; with TATTTTGGAGCTAAGTAGGAGT, -0.047; with TTCTGGTAGAACTGCCACTTGG, -1.54.

The target of the next assay is KRT86. Described as above. Particulars: shRNA.
As for TGACAATGTCATCGTACTGTGC, the sensor-assay potency score (higher = more potent) is -0.56.
As to TTAGTTTTTCAGAAGCTCTTGA, the sensor-assay potency score (higher = more potent) was 0.521.
ACGGGTGACAATGTCATCGTAC showed a sensor-assay potency score (higher = more potent) of -0.601.
The same measure, in the same setting: with TTTATTGGAAACACAGAGTGAA the figure was 0.556.
The same measure, in the same setting: with AATGTCATCGTACTGTGCCTTG the figure was -0.754.
The sequence TAGTAGTGCCCACCACCACGTT registered a sensor-assay potency score (higher = more potent) of -1.34.
Still for that read-out and setting: to TCCAGCTCGGCCAACTTGCAGC belongs -1.89; to TTATTGGAAACACAGAGTGAAA, -1.53.
The same measure, in the same setting: to TTGCTGTTGCTGGGGACGCTAC belongs -1.52.
With TCGTACTGTGCCTTGATCTCGG, the sensor-assay potency score (higher = more potent) worked out at 0.0587.
